Source: PubChem BioAssay (several laboratories)
Bfl-1 A1 inh: caspase 3/7 activation in MEF A1-2A-BIM cells, primary screen, A1 inhibitor project, cell-based, luminescence, HTS; caspase activation, % (concentration not given with the values); Caspase-Glo 3/7 luminescence, 3 h; percent of clofoctol response, vehicle zero; 330,000 tested, 0.066% active; AID 2462, 2010;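 active means over half of replicate activation scores above 10%, or exactly half above 10 with the replicate mean above 10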
Mot1-301 SUMO: yeast Mot1-301 growth rescue at high temperature, primary screen, SUMOylation pathway inhibitor project, S. cerevisiae, ATP luminescence, 38.5C; S. cerevisiae Mot1-301 growth rescue; percent above DMSO median, 100 means doubled; growth rescue, % at 18.8 µM; 320,000 tested, 1% active; AID 2716, 2010;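 active means every valid replicate shows activation above 250% relative to neutral control wells; inactive means the rest, any valid replicate at or below 250%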;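 further: OY570 slx delta 5 strain wells were the positive control but not used for scaling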
NALP1 yeast inh: NALP1 inflammasome inhibitors in reconstituted yeast, colorimetric, S. cerevisiae, triplicate retest; S. cerevisiae NALP1/ASC/caspase-1 growth, X-gal OD620, 72 h; inhibition, % at 10 µM; AID 2071, 2009; 280,000 tested, 0.61% active; in the data active means inhibition mostly above about 24%, no sharp cut-off; inactive means mostly below about 32%
CHT block: inhibitors of human choline transporter CHT. B-score at 10 µM. 310,000 tested, 0.86% active. CHT-expressing cells, membrane potential dye, choline response; active compounds read low. AID 488975, 2010. High affinity choline transporter 1 (Homo sapiens), Q9GZV3;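 active means B-score over 3 SD under the library average, and starting fluorescence ratio not unusually high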;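 further: choline stimulus applied at its EC90 after an EC20 pre-addition; B-score computed on integrated fluorescence ratio after choline addition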
Target sequence (Q9GZV3 whole entry, looked up): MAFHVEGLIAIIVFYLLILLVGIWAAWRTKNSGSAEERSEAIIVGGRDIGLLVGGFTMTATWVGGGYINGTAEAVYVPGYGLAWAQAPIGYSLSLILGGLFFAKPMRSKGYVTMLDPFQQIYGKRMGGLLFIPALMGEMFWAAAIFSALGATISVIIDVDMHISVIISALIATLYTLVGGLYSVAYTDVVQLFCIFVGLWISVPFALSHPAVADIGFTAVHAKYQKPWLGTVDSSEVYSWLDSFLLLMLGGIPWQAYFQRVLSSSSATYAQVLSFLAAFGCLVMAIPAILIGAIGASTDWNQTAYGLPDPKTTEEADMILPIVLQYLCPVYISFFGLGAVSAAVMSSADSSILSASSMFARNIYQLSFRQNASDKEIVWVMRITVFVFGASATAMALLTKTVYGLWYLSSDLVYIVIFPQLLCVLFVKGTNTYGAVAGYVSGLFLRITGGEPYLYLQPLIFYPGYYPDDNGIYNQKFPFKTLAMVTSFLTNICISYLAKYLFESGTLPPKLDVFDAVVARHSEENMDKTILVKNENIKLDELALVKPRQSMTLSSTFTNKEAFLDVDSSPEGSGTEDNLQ
CHT PAM: CHT positive allosteric modulators, primary screen, cell-based, membrane potential dye, choline EC20. CHT-expressing cells; active compounds read high; LV-AA mutant CHT in HEK293 cells. AID 488977, 2010. B-score at 10 µM. 310,000 tested, 0.49% active;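 active means initial fluorescence not abnormally high and integrated response B-score, plate-corrected, over 3 SD above library mean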
NLRP3 yeast inh: NALP3 inflammasome inhibitors in reconstituted yeast, primary screen, luminescence, uHTS | Yeast reconstituted NLRP3/ASC/caspase-1, beta-gal luminescence, 24 h | inhibition, % at 10 µM | 330,000 tested, 0.39% active;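 active means inhibition of 50% or more; inactive means inhibition below 50%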;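 further: plate controls were induced DMSO wells for no effect and uninduced yeast grown without galactose for full effect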
Mot1 SUMO dose: growth restoration of Mot1-301 yeast on galactose, dose response, SUMO pathway inhibitor project, whole organism, S. cerevisiae, ATP luminescence, cherry-picked samples; shares compounds with Mot1-301 SUMO; S. cerevisiae Mot1-301 galactose growth, 24 h; -100 = growth of slx-deleted rescue strain; growth activity, percent, % at 42 µM; 2,300 tested, under 10 active;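 active means Signal drops as the depositor expects, and the fitted half-maximal dose is no more than ten times the top valid tested dose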;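 further: more negative values mean stronger growth rescue toward the control strain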
Active calls of the source: *; i = inactive; · = no result shown; + = active, no number; [ ] = remark or other dose. Rows were chosen to be rich in hits. Some 3% of all compounds tested hit in one or more screens of this group.

SMILES	Bfl-1 A1 inh	Mot1-301 SUMO	NALP1 yeast inh	CHT block	CHT PAM	NLRP3 yeast inh	Mot1 SUMO dose
Cc1cc(N2CCN(C)CC2)nc2ccc(NC(=S)N3CCC4(CC3)OCCO4)cc12	-0.5	+	-59.9	i	i	-6.0	0.0
CCCOc1ncnc2c1[nH]c1ccc(OC)cc12	-6.8	-7.8	8.6	i	i	31.9	·
COc1ccc(NC(=O)c2ccccc2[N+](=O)[O-])cc1	-0.4	-4.7	34.1	i	i	8.5	·
CCc1ccc2nc(-c3cccc(C)c3)nc(SCC(=O)NCC3CCCO3)c2c1 (centres undefined)	1.1	404.2*	-9.9	i	i	-7.1	0.4
CC(C)COc1ccc(C(=O)Nc2ccc([N+](=O)[O-])cc2)cc1	-0.5	690.6*	6.2	i	i	14.3	-0.2
Oc1ccc(N2CCN(c3ccnc4cc(Cl)ccc34)CC2)cc1	0.8	-0.5	10.0	i	i	24.0	·
CN(C)c1ccc2nc3ccc(=[N+](C)C)cc-3sc2c1	-2.1	556.5*	20.1	i	i	23.7	-1.8
COc1ccc(OC)c(-c2cc(C(=O)Nc3c(C)nn(Cc4ccccc4Cl)c3C)no2)c1	0.4	570.9*	5.4	i	i	5.2	0.2
COc1ccccc1CNC(=O)c1cc2ccccc2o1	-0.4	16.7	8.6	i	i	33.3	·
Cc1ccc(S(=O)(=O)N2CCN(C(=O)CC(C)n3cncn3)CC2)cc1 (centres undefined)	0.4	-25.4	16.2	i	i	13.8	·
COc1ccc(S(=O)(=O)N2CCN(c3ccc(F)cc3)CC2)cc1C(=O)N1CCOCC1	0.2	432.1*	-9.1	i	i	16.5	-0.4
O=c1nc2ccc(Cl)cn2c2ccc(S(=O)(=O)N3CCOCC3)cc12	0.1	576.6*	-5.0	i	i	18.3	0.2
Cc1nc2ccc(Cl)cc2c(-c2ccccc2Cl)c1CC(=O)O	0.3	10.3	11.5	i	i	-2.4	·
COCCNCc1ccccc1[N+](=O)[O-]	0.1	15.3	·	i	i	14.2	·
Cc1ccc(Oc2ccc(OCC(=O)Nc3ccncc3)cc2)cc1	-1.8	378.1*	·	·	·	29.1	0.0
CCN(Cc1ccncc1)Cc1cn[nH]c1-c1ccc(OC)cc1F	-0.4	0.6	10.0	i	i	6.5	·
COc1ccc2cc(C#N)c(Nc3cccc(F)c3)nc2c1	0.1	572.1*	3.8	i	i	-8.6	0.2
CCOC(=O)c1sc2nc3n(c(=O)c2c1C)CCC3	-0.2	-18.6	38.9	i	i	12.0	·
CCOC(=O)c1cnc2c(C)c(Cl)ccc2c1N1CCOCC1	0.9	828.0*	-11.9	i	i	28.6	0.7
O=C(CN(Cc1ccco1)C(=O)c1ccc(F)cc1)Nc1ccccc1Br	-0.7	-2.5	·	·	·	10.7	·
CCc1sc(C(=O)NCCCn2ccnc2)cc1Br	0.8	-4.6	24.5	i	i	3.5	·
Cc1cc(N2CCN(S(=O)(=O)c3ccc(Cl)cc3)CC2)c2ccccc2n1	-0.6	84.5	7.0	i	i	18.3	·
COc1ccc(-c2nc3ccccc3n2Cc2ccccc2)cc1	-0.5	6.5	-9.9	i	i	7.7	·
CN1CCN(CC(=O)N2c3ccccc3C(=O)Nc3cccnc32)CC1	0.3	+	13.5	i	i	-14.5	0.1
Cc1ccc(N(CC(=O)Nc2cccc(C)c2)S(=O)(=O)c2cccc3nonc23)cc1	0.5	615.9*	-6.2	i	i	5.8	0.5[21 µM]
